Data taken from PubChem BioAssay AID1863 (Southern Research Specialized Biocontainment Screening …, 2009).
Where “and” joins values, the source holds several entries; their conditions need not be identical. Identical values can stand only once. In all, about 300,000 compounds went through this assay and about 480 (0.16%) were called active. These entries were drawn from the full list. Potency and affinity values are given separately. A number with no mark means an inactive call.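 The calls were made as follows: active = inhibition over 29.93%, a cutoff 3 SD above the screen mean, later confirmed by dose response; inconclusive = inhibition over 29.93% but no dose response follow-up; inactive = inhibition at most 29.93% or unconfirmed.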

Experiment: PhoP-dependent GFP reporter repression – Salmonella Typhimurium, primary screen (AID 1863);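 also: 0% = low Mg2+ inducing control and 100% = high Mg2+ repressing control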
Settings: S. Typhimurium PhoP-regulated promoter GFP reporter, 4 h; at 50 µM; active compounds read high

Row | Structure (SMILES) | inhibition
1 | O=C1C(O)=C(O)C(=O)c2ccccc21 | 9.48%
2 | O=C1Nc2ccccc2C1=O | 6.44%
3 | COC(=O)C1=C(SC)N(c2ccccc2)C(c2ccccc2)CC1=O (stereo not given) | 11.8%
4 | CCCCCCCCCCCCCCCC[n+]1ccc(C(N)=O)cc1 | 20.5%
5 | NC(=O)C[n+]1ccc(/C=N/O)cc1 | -4.29%
6 | CCS(=O)(=O)N1CCCC(C(=O)NCCCOC)C1 (stereo not given) | -8.48%
7 | CC1(N(O)/C=C2\C=CC=CC2=O)CCCCC1=O (stereo not given) | -4.1%
8 | COC(=O)CCC(=O)Nc1ccccc1C(N)=O | 15.3%
9 | COc1ccc(O)c(/C=N/NC(=S)Nc2cccc(S(=O)(=O)N(C)C)c2)c1 | 22.2%
10 | CN(C)S(=O)(=O)c1cccc(NC(=S)N/N=C/c2ccc(O)c(O)c2O)c1 | -0.51%
11 | Cc1ccc(Nc2nc(N)c([N+](=O)[O-])c(NCc3ccccc3)n2)cc1 | -2.58%
12 | Nc1ccc2c(c1)C(=O)c1ccccc1C2=O | 8.76%
13 | O=C1C(=O)c2ccc(-c3ccccc3)cc2-c2ccccc21 | -10.4%
14 | CC(=O)Nc1ccc(S(=O)(=O)N2C(C)CCCC2C)cc1 (stereo not given) | 11.1%
15 | COc1ccc(/C=N/NC(=O)Cn2nnc3ccccc32)cc1OC | -6.81%
16 | COc1cc(/C=N/NC(=O)Cn2nnc3ccccc32)ccc1O | -5.12%
17 | COCCNC(=O)C1CCC(Cn2c(=S)[nH]c3ccccc3c2=O)CC1 (stereo not given) | 4.17%
18 | CC(C)(C)/C(O)=C/c1nc2ccccc2oc1=O | -5.43%
19 | Cc1ccc2oc(=O)c(/C=C(\O)C(C)(C)C)nc2c1 | -0.34%
20 | CC(=O)Nc1ccc(CN(C)CC2CCCN(CCc3cccc(C(F)(F)F)c3)C2)cc1 (stereo not given) | 8.69%
21 | COc1ccccc1N=CC=C1OC(C)(C)C(C)(C)O1 | -3.09%
22 | CC(Cc1cccc(C(F)(F)F)c1)NCCOC(=O)c1ccccc1 (stereo not given) | -9.48% and -7.52%
23 | CNC[C@@H](C)NC[C@@H](Cc1ccccc1)NCCc1ccccc1 | 9.81%
24 | CCC[C@H](CN[C@@H](CNC)[C@H](C)CC)NCCc1cc(C(F)(F)F)cc(C(F)(F)F)c1 | 19.5%
25 | CCC[C@@H](CNC)NC[C@H](Cc1ccccc1)NCCCCc1ccccc1 | 3.18%

Row | Structure (SMILES) | inhibition
26 | Cc1ccccc1-c1noc(CCC(=O)NCC2CCCO2)n1 (stereo not given) | 6.26%
27 | O=C1OCCC/C1=C\c1ccc2c(c1)OCO2 | 1.4%
28 | O=C(Cc1nc2ccccc2[nH]1)c1cccc([N+](=O)[O-])c1 | -11.1%
29 | CCC(=O)N1C(=O)C2(Nc3ccccc3N2)c2ccccc21 | -1.88%
30 | CC(C)(C)c1ccc(NC(=O)COC(=O)c2ccc(NS(=O)(=O)c3ccc(F)c(F)c3)cc2)cc1 | 1.23%
31 | CCCCOc1ccc(CN(C)c2ncnc(N)n2)cc1 | -10.1%
32 | Cc1cc(=O)[nH]c(Cc2ccc(OC(C)C)cc2)n1 | 10.3%
33 | CCCOc1ccc(Cc2nc(N)nc(N)n2)cc1 | 20.1%
34 | COc1cc(C)c(Cc2cnc(N)nc2N)cc1OC | -1.03%
35 | CC(C)Oc1ccc(Cc2cnc(=S)[nH]c2N)cc1 | 5.16%
36 | COc1ccc(Cc2c(N)nc(N)nc2N)cc1 | 2.89%
37 | O=C(Nc1ccc(N2CCOCC2)c(Cl)c1)c1ccc(F)cc1 | -2.15%
38 | S=C(NCC1CCCO1)c1ccc(Br)cc1 (stereo not given) | 2.88%
39 | CCOC(=O)C1(C)/C(=N/Nc2ccccc2)C(=O)C(=O)N1c1ccccc1 (stereo not given) | -7.22%
40 | CCCn1cnnc1CNC(=O)C1CCC(=O)N(CCCc2ccccc2)C1 (stereo not given) | 2.57%
41 | CCOC(=O)c1cc(S(=O)(=O)NCC2CCN(Cc3cccc(C)c3)CC2)cn1C | 1.53%
42 | O=C(Nc1ccnn1C1CCN(C(=O)c2c(F)cccc2F)CC1)C1CC1 | -1.51%
43 | Cc1ncc(CN2CCCC(CCC(=O)NCc3ccc(F)c(F)c3)C2)s1 (stereo not given) | -2.44%
44 | Cn1cnc([N+](=O)[O-])c1Oc1ccccc1 | 21.7%
45 | Cn1cnc([N+](=O)[O-])c1Oc1ccc2ccccc2c1 | 16.2%
46 | CCCCCCC(C)n1[nH]c(=O)cc1N (stereo not given) | 0.2%
47 | Cc1ccc(-c2noc(CN3C(C)CCCC3C)n2)cc1 (stereo not given) | 3.05%
48 | Cc1ccc(C(=O)NC2CCCCC2)cc1S(=O)(=O)N1CCCC1 | 4.45%
49 | Cc1ccc(NC(=S)NC(CO)C(O)c2ccc([N+](=O)[O-])cc2)cc1 (stereo not given) | 8.17%
50 | CS(=O)(=O)c1ccc(C(=O)NCc2ccccc2F)cc1 | -3.92%

Row | Structure (SMILES) | inhibition
51 | CS(=O)(=O)c1ccc(C(=O)NC(Cc2ccccc2)c2ccccc2)cc1 (stereo not given) | 4.54%
52 | O=C(O)c1cc(S(=O)(=O)NC(CO)C(O)c2ccc([N+](=O)[O-])cc2)ccc1Br (stereo not given) | 8.08%
53 | Cc1cccc(CN2CCN(Cc3cccc(-n4cccn4)c3)CC2CCO)n1 (stereo not given) | -2.39%
54 | O=C1CCN(Cc2ccc(Cl)cc2)N1 | -4.83%
55 | CC(=O)c1cccc(S(=O)(=O)Nc2ccc(N3CCOCC3)cc2)c1 | -4.4%
56 | NC1=NC[C@@H](Cc2ccc(O)cc2)N1CCC12CC3CC(CC(C3)C1)C2 | -0.89%
57 | CCCCN1C(N)=NC[C@H]1Cc1ccc(O)cc1 | 5.24%
58 | CCCCN1C(N)=NC[C@@H]1c1ccccc1 | -3.32%
59 | NCCCC[C@H]1CN=C(N)N1CCCCC1CCCCC1 | 11.9%
60 | CCCCN1C(N)=NC[C@@H]1Cc1ccc(O)cc1 | 0.58%
61 | NC1=NC[C@@H](Cc2ccc(O)cc2)N1CC1CCCCC1 | -0.19%
62 | NC1=NC[C@H](c2ccccc2)N1CC1CCCCC1 | -3.43%
63 | NC1=NC[C@H](Cc2ccc(O)cc2)N1CC1CCCCC1 | 3.06%
64 | Cc1ccccc1OCC(=O)Nc1ccc(N2CCN(C)CC2)c(Cl)c1 | 5.97%
65 | COC(=O)c1ccc(OCC(=O)c2ccc(C)c(C)c2)cc1 | -11.3%
66 | CCOC(=O)c1c(-c2ccccc2)nc2cc(C)ccn12 | -0.32%
67 | Nc1nonc1NN=C1CCCCC1 | 2.62%
68 | COc1ccc(N(CC(=O)NC2CCCC2)C(=O)c2ccc(C)s2)cc1OC | -1.51%
69 | Cc1ccc(S(=O)(=O)N/N=C/c2cccs2)cc1 | 1.58%
70 | COc1ccc(OC)c(S(=O)(=O)CC(O)CS(=O)(=O)c2ccccc2)c1 (stereo not given) | -7.1%
71 | O=C(CC1C(=O)NCCN1CCCc1ccccc1)NCCc1ccccc1F (stereo not given) | 5.1%
72 | NC1=NC[C@H](Cc2ccccc2)N1CC1CCCCC1 | -1.5%
73 | CN(C)C1=NC[C@H](Cc2ccccc2)N1CCCC1CCCC1 | -2.38%
74 | O=C(Oc1ccc(/C=N/NC(=O)c2ccccc2O)cc1)c1ccccc1 | -2.42%
75 | Cc1nn(-c2ccccc2)c(N2CCCC2)c1/C=N/NC(=O)c1ccccc1O | -4.47%

Row | Structure (SMILES) | inhibition
76 | Cc1ccc(CCNC(=O)C2CCCN(S(=O)(=O)c3c(C)nn(C)c3C)C2)cc1 (stereo not given) | -2.59%
77 | Cc1[nH]c2ccccc2c1C(=O)CSC(=S)N1CCCCC1 | -9.67%
78 | O=C(Cc1nnc(NC(=O)Nc2ccccc2)s1)Nc1ccccc1 | 0.5%
79 | Cc1cccc(NC(=S)N2CCC(N(C)CC3CCCO3)CC2)c1 (stereo not given) | 2.69%
80 | Cc1cc[n+](CC[n+]2ccc(C)cc2)cc1 | 6.23%
81 | CCC(C)(C)c1ccc(OCCCC[n+]2cccc(C)c2)c(C(C)(C)CC)c1 | 25.6%
82 | CCC(C)(C)c1ccc(OCC(=O)N(C)C)c(C(C)(C)CC)c1 | -2.72%
83 | Cc1cc(C(C)(C)C)ccc1OCCCCN1CCCC1 | -7.85%
84 | Cc1nc2c(ncn2-c2ccccc2)c(=O)n1NC(=O)CN1CCN(C)CC1 | 4.84%
85 | COc1ccc(CNc2ncccc2[N+](=O)[O-])cc1 | 2.57%
86 | COC(C(=O)Nc1ccc(Br)cc1F)c1ccccc1 (stereo not given) | 4.52%
87 | COc1ccc2[nH]cc(/C=N/NS(=O)(=O)c3ccc(C)cc3)c2c1 | -5.48%
88 | NC(=S)N/N=C/c1c[nH]c2ccc(OCc3ccccc3)cc12 | 1.88%
89 | COc1ccccc1OCC(O)Cn1c(=N)n(Cc2ccccc2)c2ccccc21 (stereo not given) | -0.92%
90 | N=c1n(Cc2ccc(Cl)cc2)c2ccccc2n1CC(O)COc1ccccc1 (stereo not given) | 3.85%
91 | O=C(NC1CCCCC1)C1COc2ccccc2O1 (stereo not given) | 1.35%
92 | O=C(N/N=C/C=C/c1ccccc1[N+](=O)[O-])c1cccs1 | -10.8%
93 | O=C(N/N=C/C=C/c1ccc([N+](=O)[O-])cc1)c1cccs1 | -4.65%
94 | Cc1scc(C(=O)N/N=C/c2ccco2)c1C | 0.79%
95 | Cc1cc(C(=O)N/N=C/c2ccc([N+](=O)[O-])o2)c(C)o1 | -2.92%
96 | O=C(N/N=C/c1ccc([N+](=O)[O-])o1)c1ccncc1 | 3.52%
97 | CCCC(=O)Nc1ccc(C(=O)N/N=C/c2ccc([N+](=O)[O-])o2)cc1 | -16.6%
98 | OC1CCN(Cc2ccc(OCc3ccccc3)cc2)CC1 | 2.08%
99 | O=S(=O)(c1ccc(Br)cc1)N1CCN=C1SCc1cccc(F)c1 | -2.02%
100 | Cc1c(C(=O)N(Cc2cccc(Br)c2)C2CCS(=O)(=O)C2)oc2ccc(F)cc12 (stereo not given) | 3.11%
